IkB sig inh: IkB Signaling; ABC-DLBCL IkBa-CBG/CBR dual luciferase ratio, 4 h; response scale: scaled: untreated 0%, proteasome inhibitor 100%; Potency, µM (titrated, usually from 57.1 µM); actives 0.04% (n = 110,000); active = well fitted curve in the direction sought with a large enough effect in the signal ratio, not every such curve was filed as active; inconclusive = small, poorly fitted or top-dose-only effect, or a change in a side signal; the % refers to the signal ratio;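 also: the direction sought is a rising ratio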
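Curves were fitted separately to fusion (green), unfused (red) and ratio luminescence, then classed by r2, magnitude and activity. Cells: OCI-Ly3, 4 h compound plus doxycycline at 37C; 10 uM MG-132 defined full response.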
p53ts 39C tox: qHTS Screen for Compounds that Selectively Target Cancer Cells with p53 Mutations: Cytotoxicity of p53ts Cells at the Nonpermissive Temperature; H1299-p53A138V viability at 39C, ATP luminescence, 24 h; Potency, µM (top dose mostly 46.1 µM), most hits filed as cytotoxic; actives 1.5% (n = 130,000); AID 902, 2007; also: nearly all actives have a fitted effect of over 55% in size
Peg3 imprint: qHTS Assay for Compounds that Induce Erasure of Genomic Imprints. mouse ES Peg3-LacZ reporter, beta-gal luminescence, 40 h. Potency, µM (top dose mostly 60.7 µM), most hits filed as activators. actives 0.02% (n = 110,000)
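Each well holds 300 Peg3LacZ-Neo (maternal) female ES cells incubated 40 h at 37C, 5% CO2. LacZ is measured by BetaGlo luminescence, with AC50 and maximum efficacy derived from dose-response curves.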
p53ts 32C tox: qHTS Screen for Compounds that Selectively Target Cancer Cells with p53 Mutations: Cytotoxicity of p53ts Cells at the Permissive Temperature; Potency, µM (highest dose often 46.1 µM), most hits filed as cytotoxic; AID 924, 2007; actives 0.93% (n = 130,000); H1299-p53A138V at 32C, ATP luminescence viability, 24 h; also: nearly all actives have a fitted effect of over 55% in size
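Viability by ATPlite luminescence after 24 h compound treatment (up to 46 uM) at the permissive 32C. Cells are H1299 carrying p53 A138V. Scale runs from DMSO basal to 100 uM tamoxifen as full kill; AC50 from Hill fits.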
HEK293 cAMP ctrl: qHTS Assay for Agonists of the Thyroid Stimulating Hormone Receptor: Activators of Intracellular cAMP Concentrations in Parental HEK 293; Potency, µM (doses to about 57.1 µM), usual class: activators; parental HEK293 CNG cAMP sensor, membrane potential fluorescence; actives 2.5% (n = 73,000); also: nearly all actives have a fitted effect of over 55% in size
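Parental HEK 293 cells stably expressing a modified CNG channel (no TSHR) report cAMP rise as membrane depolarization. Membrane potential dye with 100 uM RO 20-1724 was loaded for 60 min at room temperature, then compound added for 30 min; fluorescence read at 590 nm.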
TSHR agonist: qHTS Assay for Agonists of the Thyroid Stimulating Hormone Receptor; HEK293-CNG-TSHR cells (CNG channel as cAMP sensor), membrane potential dye, cAMP; actives 0.48% (n = 73,000); Potency, µM (series often up to 57.1 µM), most hits filed as activators; active = well fitted activation curve with a large enough effect in the main read-out, with a control signal flat, not every such curve was filed as active; inconclusive = small, poorly fitted or top-dose-only effect, or a change in a side signal; inactive = no such curve, though single readings can be large or run the other way; reference of the percent scale not stated here;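 also: the control signal comes from parental cells without the receptor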
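cAMP rise detected as CNG-channel membrane depolarization by fluorescent dye (emission 590 nm), 30 min after compound, following 60 min dye loading containing 100 uM RO 20-1724 at room temperature. Cells: TSHR/CNG HEK 293, with parental CNG HEK 293 as control.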
Numbers stand for hits; n = inactive; u = inconclusive; x = no result given; [ ] = another dose, or the depositor's remark. Only some compounds are listed: those with a hit (about 3.1% of all), similar ones and a draw of the others. Unless noted, calls follow the shape of the dose curve; as a rule, active = well fitted curve in the direction sought with a large enough effect; inconclusive = small, poorly fitted or top-dose-only effect, or another doubt; inactive = no such curve, though single readings can be large; an effect the other way counts as inactive or inconclusive.

SMILES	IkB sig inh	p53ts 39C tox	Peg3 imprint	p53ts 32C tox	HEK293 cAMP ctrl	TSHR agonist
COc1ccc(-c2cn3c(C)c(C(=O)Nc4cccc(C)n4)sc3n2)cc1	u	n	n	n	n	n
CCC(CC)C(=O)NCc1ccc2c(c1)cc(C)n2C	n	n	n	n	6.3µM	u
Cc1nc2ccccc2n1-c1nc(-c2ccco2)cc(C(F)(F)F)n1	n	n	n	n	3.2µM	u
CCCCSc1nnc2c(n1)OC(c1ccc(Br)s1)N(C(C)=O)c1ccccc1-2 (stereo not drawn)	u	n	n[10.9 µM]	n	x	x
CCc1nnc(NC(=O)CSc2nnc(-c3ccccc3O)n2-c2ccc(C)cc2)s1	n	n	n	n	u	u
O=C(NCCc1ccccc1)c1ccc(CSc2nc3cccnc3n2Cc2ccc(F)cc2)cc1	x	x	x	n	x	x
Cc1nc2c(-c3ccccc3)c(C)nn2c(N)c1-c1ccccc1	x	u	x	11µM	x	x
COc1ccc(-c2cc(C(F)(F)F)nc(S(C)(=O)=O)n2)cc1	n	20µM	n[10.9 µM]	u	x	x
O=C(O)c1ccc(CSc2nnnn2C2CCCCC2)cc1	n	n	n	n	n	n
OC[C@@H]1O[C@@H](n2cnc3c(NC4CCCCC4)ncnc32)[C@@H](O)[C@H]1O	u	n	x	n	n	x
COc1ccc(Oc2ncc3nc(C)c(=O)n(Cc4cccc(OC)c4)c3n2)cc1	n[11.4 µM]	n	n	n	25µM	u
COc1ccc2nc(SCC(=O)Nc3ccc(S(=O)(=O)N4CCCC4)cc3)c(C#N)cc2c1	n	n	n	n	3.16µM	u
COC(=O)[C@@]1(Cc2ccc(F)cc2)[C@H]2c3cc(C(=O)N4CCCC4)n(Cc4ccccc4)c3C[C@H]2CN1C(=O)c1ccccc1	x	n	n	n	u	u
c1ccc(OCCSc2nnnn2C2CCCCC2)cc1	n	n	x	n	25µM	u
O=C(CCC1CCCC1)Nc1ccc(OCC(=O)N2CCOCC2)cc1	x	u	x	7.94µM	x	x
N#Cc1nc(-c2cccs2)oc1N1CCN(c2ccccc2)CC1	n	n	n	n	20µM	u
Cc1ccc(C(C(=O)NC(C)(C)C)N(CC2CCCO2)C(=O)Cn2nnc(-c3ccc(C)o3)n2)cc1 (stereo not drawn)	n	n	n	n	25µM	u
CC(C)CCNC(=O)C(c1ccco1)N(Cc1cccs1)C(=O)Cn1nnc2ccccc21 (stereo not drawn)	u	n	n	n	6.3µM	u
COC(=O)[C@@]1(Cc2ccc(OC)cc2)[C@H]2c3cc(C(=O)N(C)C)n(Cc4ccc(OC(F)(F)F)cc4)c3C[C@H]2CN1C(=O)c1ccccc1	x	n	n	n	u	u
CCC(=O)Nc1cccc(NC(=O)CSc2nnc(C(C)C)n2CC)c1	n	n	n	n	13µM	u
COc1ccc(S(=O)(=O)Nc2cccc(-c3ccc(N4CCC(C)CC4)nn3)c2)cc1OC	u	2.5µM	n[10.9 µM]	3.2µM	x	x
O=C(Nc1ccccc1C(F)(F)F)N1CCOc2ccc(Cl)cc21	n	n	n[10.9 µM]	n	x	x
CCCCCCCN(C(=O)CCl)c1ccccc1C	x	25µM	x	u	x	x
CCN(CC)c1nc(-c2ccc(C(C)(C)C)cc2)nc2ccccc12	u	13µM	n[10.9 µM]	13µM	x	x
COc1cc(C2N(c3ccccc3)CCN2c2ccccc2)ccc1OC(C)=O	n	n	n	n	n	3.2µM
SMILES	IkB sig inh	p53ts 39C tox	Peg3 imprint	p53ts 32C tox	HEK293 cAMP ctrl	TSHR agonist
COc1ccc(C(=O)N2CCC3(CCCN(C(=O)Nc4cccc(C#N)c4)C3)CC2)cc1	n[11.4 µM]	n	x	n	n	25.1µM
COc1ccc(-c2nn(-c3ccccc3)cc2C(=O)O)cc1	n	n	n	n	n	n
CCOc1ccccc1N1CC(c2nc3ccccc3n2CCOc2ccc(C(C)(C)C)cc2)CC1=O (stereo not drawn)	n	13µM	n[10.9 µM]	u	x	x
O=c1c(-c2ccc(Cl)cc2)nc2cnc(N3CCOCC3)nc2n1Cc1ccc(F)cc1	n[11.4 µM]	n	n	n	n	n
COCCn1c(C(=O)N(C)C)cc2c1C[C@H]1CN(C(=O)c3ccccc3)[C@@](Cc3ccc(F)cc3)(C(=O)OC)[C@@H]21	x	n	u	n	16µM	u
CN1CCC2(CCN3CCc4c(oc5ccccc45)C3C2)N(C)C1=O (stereo not drawn)	x	x	n	x	x	x
